# Lassa entry inh: blocks Lassa virus binding to or entry into cells | Lassa virus pseudotype entry inhibition, cell reporter | Potency, µM (top dose mostly 37.9 µM), for inactives: at the highest dose activity change, negative = inhibition, most hits filed as inhibitors | 1.2% of 300,000 active | AID 540256; calls by dose curve; tested in HEK293 cells; further: nearly all actives have a fitted effect of over 50% in size
# Vaccinia Venus: vaccinia inhibition (Venus reporter); Vaccinia virus Venus reporter expression, fluorescence; Potency, µM (doses to about 36.5 µM), for the others: at the top dose activity change, negative = inhibition, most hits filed as inhibitors; 0.46% of 330,000 active; calls by dose curve; tested in A549 cells; further: nearly all actives have a fitted effect of over 30% in size
# VACV mCherry inh: inhibitors of vaccinia virus infection (mCherry reporter signal) | Vaccinia virus mCherry reporter infection, fluorescence | Potency, µM (series often up to 36.5 µM), for inactives: top-dose activity change, negative = inhibition, most hits filed as inhibitors | 0.63% of 310,000 active | AID 720579; calls by dose curve; tested in A549 cells; further: nearly all actives have a fitted effect of over 35% in size
# Marburg entry inh: inhibitors of Marburg virus binding or cell entry | Marburg virus pseudotyped entry inhibition, cell reporter | Potency, µM (titrated, usually from 37.8 µM), for inactives: at the highest dose activity change, negative = inhibition, actives largely listed as inhibitors | 1.8% of 300,000 active | AID 540276; calls by dose curve; tested in HEK293 cells
# Starred values were filed as active, the others as inactive; i = inactive; ? = inconclusive; · = no result given; + = active, no number; ! = a repeat was not active; [ ] = remark or other dose. This is a sample that favours compounds with a hit; in the whole collection about 2.5% have one here. On the % scale 0 is the no-effect control and ±100 the full control effect; potency means the concentration at half of the fitted maximal effect.
SMILES,Lassa entry inh,Vaccinia Venus,VACV mCherry inh,Marburg entry inh
CCN(CC)CCN(C(=O)c1ccc2c(c1)OCCO2)c1nc2cc3c(cc2s1)OCO3,-5%,-7%,-13%,?
COC(=O)c1cc(NC(=O)c2cc(-c3ccc(C(F)(F)F)cc3)oc2C(F)(F)F)ccc1N1CCOCC1,?,-14%,-17%,11µM*
CCC1CN(CCNC(=O)c2cc(C(C)C)nn2C)Cc2cc(OC)ccc2O1 (stereo not drawn),·,-19%,-19%,·
COC(=O)C1=C2CCO[C@@H]2[C@H]2[C@@H](C)[C@H](OC)c3ccccc3[C@H]12,?,·,·,0%[14.2 µM]
CN(C)S(=O)(=O)c1cc(NC(=O)CN2CCN(c3ccccc3)CC2)ccc1Cl,3.5µM*,-27%,-24%,?
CCNC(=O)CSc1nc2cc(S(=O)(=O)Nc3ccc(OC)cc3)ccc2o1,-26%[46.1 µM],-9%,-22%,?
C#CCCCO/N=C1\C[C@@H](O)[C@@H](O)[C@@H]2[C@@H]3C(=O)N(c4ccc(F)cc4F)C(=O)[C@@H]3CC[C@@H]12,·,·,·,-8%[14.2 µM]
Cn1cnc(S(=O)(=O)N2CCC(C(=O)N3CCN(c4cccc(C(F)(F)F)c4)CC3)CC2)c1,-3%[46.1 µM],-6%,i,·
CCOc1ccccc1CNC(=O)Cc1ccc(NC(=O)N2CCCCc3ccccc32)cc1,4.5µM*,-12%,i,·
Cc1ccc(CN2CCOc3ccc(C(C)(O)COc4ccccc4)cc3C2)o1 (stereo not drawn),·,7%,-9%,·
c1ccc2c(Nc3ccc4c(c3)OCCO4)c3c(nc2c1)CCCC3,7.9µM*,?,?,?
N#CC(c1cccc(Cl)c1)c1ccc2c(C(F)(F)F)cc(C(F)(F)F)nc2n1 (stereo not drawn),2.2µM*,2.2µM*,·,?
Cc1ccc(/C=C/C(=O)c2c(C)cc(C)[nH]c2=O)cc1,?,·,·,23µM*
COc1ccc(CCN2C(=O)c3[nH]nc(-c4ccccc4O)c3C2c2ccc(O)c(OC)c2)cc1 (stereo not drawn),?,-3%,-8%,-29%[46.1 µM]
COCCCn1c2nc3ccccc3nc2c2c(=O)n(C[C@H]3CCCO3)cnc21,·,·,·,15%
Cn1c(=O)c2c(ncn2Cc2ccc(Cl)cc2)n(C)c1=O,?,-4%,-7%,?
Cc1cccc(CNC(=O)c2c3n(c(C)cc2=O)-c2ccccc2SC(c2ccsc2)C3)n1 (stereo not drawn),·,-11%,i,·
CCOc1ccc(NC(=O)c2ccccn2)cc1,0.28µM*,-5%,i,0.32µM*
Cc1ccc(SCC(=O)OCC(=O)N(CCC#N)c2ccccc2)cc1C,6%,-6%,-10%,28%
CC(C)C1Cc2c(sc3[nH]c(=S)n(Cc4ccccc4)c(=O)c23)CO1 (stereo not drawn),0.79µM*,0%,-15%,?
CC(=O)Nc1nnc(SCC(=O)c2ccc3c(c2)Cc2ccccc2-3)s1,?,17%,1%,?
COc1cccc([C@H]2/C(=C(\O)c3cnn(-c4ccccc4)c3C)C(=O)C(=O)N2CCN(C)C)c1,·,·,·,0%
CC(O)CNc1nc2sc3c(c2c(=O)n1CCc1ccccc1)CCCCC3 (stereo not drawn),26µM*,-14%,i,?
CN1CCC(n2cnc(-c3ccc(F)cc3)c2-c2ccnc(Nc3ccccc3)n2)CC1,16µM*,·,·,·
C1=Cc2ccccc2/C1=C\c1cc2c3c(c1)CCCN3CCC2,·,10%,26%,·
SMILES,Lassa entry inh,Vaccinia Venus,VACV mCherry inh,Marburg entry inh
CNC(=O)C(=O)NCC1OCCN1S(=O)(=O)c1ccc([N+](=O)[O-])cc1 (stereo not drawn),3%,?,-22%,?
COc1cc2c(cc1OC)C13CCN4CC5=CCOC6CC(=O)N2C1C6C5CC43 (stereo not drawn) (tested in a mixture with another compound),·,+,-5%,·
Clc1ccc(SCc2cc(-c3ccccc3)no2)cc1,3%,-20%,·,-10%
O=C1/C(=C\c2ccc(Cl)c(Cl)c2)CN(C(=O)CCN2CCOCC2)C/C1=C/c1ccc(Cl)c(Cl)c1,?,11µM*,?,?
O=c1c2ccccc2sc2ccc(NCCCN3CCOCC3)cc12,·,-2%,-5%,·
Cc1ccc(C(=O)N2CC(C)SC2=Nc2cccc(S(=O)(=O)N(C)C)c2)cc1 (stereo not drawn),3.2µM*,?,?,-12%
O=C(C[n+]1cccc2cc(Cl)ccc21)c1cccc([N+](=O)[O-])c1,·,55%,14%,·
O=c1n(CCCN2CCN(C3CCCC(Cl)C3)CC2)nc2ccccn12 (stereo not drawn),·,·,·,40%
CCOC(=O)CN1C(=O)[C@]2(OCCC=C[C@@H]2C)c2c(Br)cccc21,·,·,·,-20%[14.2 µM]
COc1ccc(OC)c(C(c2nnnn2CCc2ccccc2)N2CCN(c3ccccc3)CC2)c1 (stereo not drawn),10µM*,-19%,-25%,?
Cc1[nH]c2ccccc2c1CCNC(=O)CCC(=O)c1ccccc1,12%,-7%,i,1%
CCOC(=O)c1sc(=S)n(C)c1NC(=O)c1ccc(C(C)(C)C)cc1,?,-23%,-14%,14µM*
Cc1ccc(C(=O)Nc2ccc(N3CCCC3)cc2)cc1,-23%,-5%,-20%,0%[46.1 µM]
COC(=O)C1=C(C)N(CC2CC2)C(=O)NC1c1ccccc1 (stereo not drawn),·,·,·,-5%[14.2 µM]
CC1(C)CC(NC(=O)c2ccc(Cl)c(S(=O)(=O)N(Cc3ccccc3)c3ccccc3)c2)CC(C)(C)N1,-43%,?,-17%,8.9µM*
O=C(COC(=O)c1ccccc1Oc1ccccc1)Nc1ccc(Br)cc1,·,-17%,-1%,·
C#CCN1C(=O)[C@@]2(CC(C)=CC[C@@H](C)O2)c2ccccc21,·,·,·,16%[14.2 µM]
COc1ccc(-c2nc(NC(=O)c3cc(C(C)(C)C)nn3C)sc2C)cc1,?,·,·,9.2µM*
COc1ccc(/C=c2\[nH]c(=O)/c(=C/c3ccc(OC)cc3)[nH]c2=O)cc1,·,-2%,i,·
CCCCCCCCCOC(=O)CNc1nc(C#N)nc(NCC(=O)OCCCCCCCCC)n1,·,-9%,-12%,·
C=CS(=O)(=O)c1ccc(Oc2ccc(S(=O)(=O)C=C)cc2)cc1,6.5µM*,10µM*,7.1µM*,?
C=CCc1ccc(OCCCCN2CCC(C)CC2)c(OC)c1,?,-17%,-12%,15µM*
COc1cccc(/C=N/NC(=S)Nc2cccc(C(=O)O)c2)c1O,5.8µM*,·,·,5.8µM*
c1ccc(-c2nnc(-c3ccccn3)s2)nc1,?,-2%,0%,1.1µM*
C[N+]1(CC(=O)c2ccc(Br)cc2)CCOCC1,·,-11%,-22%,·
SMILES,Lassa entry inh,Vaccinia Venus,VACV mCherry inh,Marburg entry inh
Oc1ccc(/C=C/c2nc(-c3ccccc3O)n(-c3ccccc3)n2)cc1,12µM*,·,·,?
C=C1C=C(C)n2ncc(C(=O)Nc3ccc(NC(C)=O)c(Cl)c3)c2N1,·,-11%,-16%,·
O=C(N/N=C/c1cn(-c2ccccc2)nc1-c1cc2ccccc2o1)c1ccccc1Br,?,-11%,i,10µM*
CCOC(=O)c1ccc(NC(=S)N(CCN2CCCCCC2)Cc2cccs2)cc1,?,-6%,-7%,8.9µM*
COCCCNC(=O)C1CCN(C(=O)c2cc3sccc3n2Cc2ccc(Cl)cc2)CC1,·,-18%,-10%,?
COc1cc(=O)n2c(c1C(=O)N(C)Cc1ccsc1)CCN(Cc1c(C)nc3sccn13)CC2,·,-14%,i,·
CCN(CC)S(=O)(=O)c1ccc2oc(SCC(=O)Nc3cc(C)on3)nc2c1,?,?,10µM*,?
Cc1ccc(NCC(=O)N/N=C\c2ccc([N+](=O)[O-])o2)cc1,-29%,?,11µM*,?
CC(Sc1nnc2c(n1)[nH]c1ccccc12)C(=O)NC1CCCCC1 (stereo not drawn),?,2%,-9%,4.5µM*
Cc1cc2c(c(=O)o1)[C@H](CC(C)C)C(C#N)=C(N)O2,·,·,·,5%
O=C(CNc1ccccc1)N/N=C/c1ccc([N+](=O)[O-])o1,?,·,·,18µM*
